# Unmarked numbers belong to inactive results.
# Columns and labels:
# [1] = tested on: Falciformispora senegalensis CBS197.79; test: growth relative to untreated control; higher = less inhibition, active = 20 or less
# How it was run: (§1)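 For each test, a hyphal fragment suspension of M. mycetomatis MM55 or F. senegalensis CBS197.79 was prepared in colourless RPMI 1640 with L-glutamine and MOPS at 68–72% transmission at 660 nm. Exposure to compound at 100 or 25 µM ran for 7 days at 37 °C in 96-well plates, followed by viability reading with MTS (2 h, 490 nm) or resazurin (600 nm). Growth corresponds to metabolic activity relative to the untreated growth control after correction of both with a blank of medium and dye.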
# [2] = tested on: Madurella mycetomatis MM55; test: as above
# How it was run: as §1
SMILES,growth ([1]; 25 µM),growth ([1]; 100 µM),growth ([2]; 25 µM),growth ([2]; 100 µM)
CCC(C)n1ncn(-c2ccc(N3CCN(c4ccc(OCC5COC(Cn6cncn6)(c6ccc(Cl)cc6Cl)O5)cc4)CC3)cc2)c1=O (centres undefined),37.2%,81.1%,5.47% (active),4.46% (active)
C[C@H]1O[C@@H](O[C@H]2[C@@H](O)C[C@H](O[C@H]3[C@@H](O)C[C@H](O[C@H]4CC[C@@]5(C)[C@H](CC[C@@H]6[C@@H]5C[C@@H](O)[C@]5(C)[C@@H](C7=CC(=O)OC7)CC[C@]65O)C4)O[C@@H]3C)O[C@@H]2C)C[C@H](O)[C@@H]1O,99.5%,106%,82.1%,90.8%
Nc1nc(C2CC2)cn1CC(O)c1ccc(Cl)cc1Cl (centres undefined),86%,73.7%,83.6%,83.2%
CCCOc1ccc(C(F)(F)F)cc1NC(=O)c1nc2nccc(C)n2n1,91.7%,90%,62%,84.4%
Cc1nc(NCc2ccc(F)cc2)nc(NCC(C)(C)C)c1C,15.9% (active),17.8% (active),6.77% (active),5.94% (active)
C=CC(=O)Nc1cc(Nc2nccc(-c3cn(C)c4ccccc34)n2)c(OC)cc1N(C)CCN(C)C,7.88% (active),12.6% (active),3.84% (active),2.43% (active)
CNC(=O)c1cc(Oc2ccc(NC(=O)Nc3ccc(Cl)c(C(F)(F)F)c3)cc2)ccn1,103%,94.4%,45.7%,35.1%
O=C(Nc1ncccc1O)c1ccc(Cn2cccn2)cc1,87.3%,86.4%,93.2%,123%
CCN(CC)CCOc1ccc(C(O)(Cc2ccc(Cl)cc2)c2ccc(C)cc2)cc1 (centres undefined),7.03% (active),8.2% (active),3.26% (active),3.33% (active)
CC(C)C[C@H](NC(=O)[C@H](Cc1ccccc1)NC(=O)c1cnccn1)B(O)O,103%,93.7%,113%,85.1%
COC(=O)C1=C(C)NC(C)=C(C(=O)OC)C1c1ccccc1[N+](=O)[O-],98.9%,41.1%,89.7%,4.04% (active)
O=C(Nc1ncc([N+](=O)[O-])s1)c1ccccc1O,95.8%,100%,72.6%,91.8%
COC(=O)C1=C(C)NC(C)=C(C(=O)OCCN2CCN(C(c3ccccc3)c3ccccc3)CC2)C1c1cccc([N+](=O)[O-])c1 (centres undefined),94%,99.1%,81.7%,86.7%
COc1ccc(-c2nn3c(-c4ccco4)nnc3s2)cc1OC,104%,96%,97%,55.2%
CCN1CCN(C2CCN(C(=O)COc3ccc(-c4ccccc4F)cc3)CC2)CC1,99.8%,6% (active),105%,41.1%
COc1ccc(-c2cnc3c(-c4ccccc4)c(-c4ccccc4)nn3c2N)cc1OC,93.2%,83.3%,86.3%,70.2%
CC(C)(C)[S@@](=O)N1Cc2cc(C(=O)NCCc3ccncc3)nc(-c3cccc(-c4ccccc4)c3)c2[C@H]1CCO,82.6%,102%,67.6%,52.9%
CCN(CC)Cc1cc(Nc2ccnc3cc(Cl)ccc23)ccc1O,89.8%,88.3%,81.3%,43.4%
NS(=O)(=O)c1cc2c(cc1Cl)NC=NS2(=O)=O,103%,103%,108%,96.2%
CNC(=O)c1cc(Oc2ccc(NC(=O)Nc3ccc(Cl)c(C(F)(F)F)c3)c(F)c2)ccn1,109%,101%,69.9%,74.4%
CC(C)Nc1cccnc1N1CCN(C(=O)c2cc3cc(NS(C)(=O)=O)ccc3[nH]2)CC1,101%,96.5%,104%,96.3%
CCOc1cc(C(C)(C)C)ccc1C1=N[C@@](C)(c2ccc(Cl)cc2)[C@@](C)(c2ccc(Cl)cc2)N1C(=O)N1CCN(CCCS(C)(=O)=O)CC1,99.6%,101%,86.9%,99.8%
CN1CCC(Oc2nc(Nc3ccccc3)nc3[nH]cc(-c4cnn(C)c4)c23)CC1,89%,79%,78.3%,17.9% (active)

SMILES,growth ([1]; 25 µM),growth ([1]; 100 µM),growth ([2]; 25 µM),growth ([2]; 100 µM)
CC(=O)N1CCN(c2ccc(OC[C@H]3CO[C@](Cn4ccnc4)(c4ccc(Cl)cc4Cl)O3)cc2)CC1,31.6%,12.3% (active),3.29% (active),3.16% (active)
Cc1cc(C(=O)N2CCOc3c(cc(-c4csc5ccccc45)cc3OCCc3ccccn3)C2)n(C)n1,90.1%,91.1%,5.62% (active),87.7%
Cc1cnc2nc(NC3COc4ccc(F)cc43)nc(NC3CCC4(CCCC4)CC3)c2c1 (centres undefined),85.8%,95%,73.6%,38.8%
O[C@@H](CNC[C@H](O)[C@H]1CCc2cc(F)ccc2O1)[C@@H]1CCc2cc(F)ccc2O1,5.42% (active),12.3% (active),5.79% (active),3.82% (active)
CCCCOC(=O)c1c(C)cnc2ccccc12,90.5%,98.7%,86.7%,141%
c1ccc(CCc2nc3cccnc3n2C2CCN(C3CCN(Cc4ccccc4)CC3)CC2)cc1,86.3%,49.8%,63.2%,5.59% (active)
N#Cc1cccc(C(=O)NC2CCN(c3ccnc(Nc4ccc(F)cc4)n3)C2)c1 (centres undefined),89.5%,88.1%,84.1%,85.8%
O=C(NC1CCNCC1)c1ccc(Nc2nccc(-c3ccc(Cl)cc3)n2)cc1,98%,10% (active),37.4%,6.07% (active)
CC(C)CC(NCCc1ccccc1O)c1ccccn1 (centres undefined),99.8%,78.8%,41.8%,41.6%
CO/C=C(/C(=O)OC)c1ccccc1COc1c(C)c(-c2ccc(C)cc2C)nn1C,46.5%,15% (active),6.33% (active),10.3% (active)
COc1cccc2c1C(=O)c1c(O)c3c(c(O)c1C2=O)C[C@@](O)(C(=O)CO)C[C@@H]3O[C@H]1C[C@H](N)[C@H](O)[C@H](C)O1,94.8%,96.3%,116%,72.5%
CC(C)(C)NCc1ccc(Nc2ccnc3cc(Cl)ccc23)cc1O,95.8%,17.1% (active),79.1%,3.73% (active)
O=C(Nc1cc(Cl)cc(Cl)c1O)c1c(O)c(Cl)cc(Cl)c1Cl,89.9%,12.5% (active),39%,3.21% (active)
O=c1c(Cl)c(OCc2ccc(Cl)nc2)cnn1-c1ccc(Cl)c(Cl)c1,92.2%,103%,61.7%,62.1%
CCN(CC)CCNc1nc(Nc2cccc(OC)c2)c2cnn(-c3ccccc3)c2n1,76.3%,17.5% (active),5.18% (active),4.88% (active)
S=C(NCc1ccc2c(c1)OCO2)N1CCN(c2ncnc3c2oc2ccccc23)CC1,113%,106%,73.4%,77.9%
Nc1nc2ccccc2n1CC(O)c1ccc(Cl)cc1Cl (centres undefined),82.1%,30.8%,95.4%,6.46% (active)
CC(C)OC(=O)[C@H](C)N[P@](=O)(OC[C@H]1O[C@@H](n2ccc(=O)[nH]c2=O)[C@](C)(F)[C@@H]1O)Oc1ccccc1,112%,108%,94.5%,85.7%
C[C@@H]1[C@@H](NC(=O)c2cn3cc(Cl)ccc3n2)C[C@H]2C[C@@H]1C2(C)C,95.5%,102%,69.5%,7.3% (active)
N=C(N)Nc1ccc(C(=O)Oc2ccc3cc(C(=N)N)ccc3c2)cc1,107%,66.5%,79.9%,72.3%
CC(CN1c2ccccc2Sc2ccccc21)N(C)C (centres undefined),102%,12.8% (active),77.8%,3.58% (active)
C=CC[C@@H]1/C=C(\C)C[C@H](C)C[C@H](OC)[C@H]2O[C@@](O)(C(=O)C(=O)N3CCCC[C@H]3C(=O)O[C@H](/C(C)=C/[C@@H]3CC[C@@H](O)[C@@H](OC)C3)[C@H](C)[C@@H](O)CC1=O)[C@H](C)C[C@@H]2OC,103%,105%,84.5%,48.1%
Nc1nc(Nc2ccc3c(c2)CC[C@@H](N2CCCC2)CC3)nn1-c1cc2c(nn1)-c1ccccc1CCC2,-3.21% (active),5.2% (active),4.07% (active),4.45% (active)
